Reference: PubChem BioAssay (NCATS)
Records with an inconclusive call do not appear. Where a call stands in place of a potency, no number is given. The source made the active and inactive calls. Calls come from the whole dose curve; as a rule, active = well fitted inhibition curve with a large enough effect; inconclusive = small, poorly fitted or top-dose-only effect; inactive = flat fitted curve, though single readings scatter.

Assays:
Test in all cases: qHTS profiling for inhibitors of Plasmodium falciparum proliferation (AID 504749); note: nearly all actives have a fitted effect of over 60% in size
Conditions in all cases: P. falciparum in erythrocytes, SYBR Green DNA, 72 h; series mostly up to 28.7 µM
[1] = system: CP286
Procedure, shortened: (§1)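 Readout was DNA-dye fluorescence from lysed cultures, ex 485/em 535 nm. Parasitized red cells had grown 72 h with compound; data scaled between 0.29 uM artemisinin and DMSO wells and corrected using vehicle-only plates.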

[2] = system: CP291
Procedure, shortened: as §1

[3] = system: CP297
Procedure, shortened: as §1

[4] = system: CP305
Procedure, shortened: as §1

[5] = system: CP315
Procedure, shortened: as §1

[6] = system: CP325
Procedure, shortened: as §1

[7] = system: CP329
Procedure, shortened: as §1

[8] = system: CP335
Procedure, shortened: as §1

[9] = system: DIV14
Procedure, shortened: as §1

[10] = system: DIV17
Procedure, shortened: as §1

[11] = system: DIV30
Procedure, shortened: as §1

[12] = system: Dd2
Procedure, shortened: as §1

[13] = system: ECU
Procedure, shortened: as §1

[14] = system: FAB9
Procedure, shortened: as §1

[15] = system: GB4
Procedure, shortened: as §1

[16] = system: HB3
Procedure, shortened: as §1

[17] = system: ICS
Procedure, shortened: as §1

[18] = system: JCK
Procedure, shortened: as §1

[19] = system: N140
Procedure, shortened: as §1

[20] = system: P93_24
Procedure, shortened: as §1
Potency is the fitted concentration of half-maximal effect.

Row | SMILES | Potency [1] | Potency [2] | Potency [3] | Potency [4] | Potency [5] | Potency [6] | Potency [7] | Potency [8] | Potency [9] | Potency [10] | Potency [11] | Potency [12] | Potency [13] | Potency [14] | Potency [15] | Potency [16] | Potency [17] | Potency [18] | Potency [19] | Potency [20]
1 | CC[C@H]1CN2CCc3cc(OC)c(OC)cc3[C@H]2C[C@@H]1C[C@@H]1NCCc2cc(OC)c(OC)cc21 | 158 nM (active) | 269 nM (active) | 379 nM (active) | 379 nM (active) | 757 nM (active) | 478 nM (active) | 379 nM (active) | 379 nM (active) | 379 nM (active) | 338 nM (active) | 478 nM (active) | 178 nM (active) | 316 nM (active) | 141 nM (active) | 269 nM (active) | 316 nM (active) | 178 nM (active) | 141 nM (active) | 316 nM (active) | 282 nM (active)
2 | COc1c(N2C[C@@H]3CCCN[C@H]3C2)c(F)cc2c(=O)c(C(=O)O)cn(C3CC3)c12 | inactive | inactive | inactive | – | inactive | inactive | inactive | inactive | inactive | inactive | inactive | inactive | inactive | inactive | – | inactive | inactive | – | inactive | –
3 | O=c1[nH]c(=O)n(C2CCCO2)cc1F (stereo not drawn) | inactive | inactive | inactive | inactive | inactive | inactive | inactive | inactive | inactive | inactive | inactive | inactive | inactive | inactive | inactive | inactive | inactive | inactive | inactive | inactive
4 | Nc1ccc(S(=O)(=O)Nc2ncccn2)cc1 | inactive | inactive | inactive | inactive | – | inactive | inactive | inactive | inactive | inactive | inactive | inactive | inactive | inactive | inactive | inactive | inactive | inactive | inactive | inactive
5 | COC(=O)C[C@](O)(CCCC(C)(C)O)C(=O)O[C@@H]1C(OC)=C[C@]23CCCN2CCc2cc4c(cc2[C@H]13)OCO4 | 28.2 nM (active) | 33.8 nM (active) | 16.9 nM (active) | 33.8 nM (active) | 23.9 nM (active) | 33.8 nM (active) | – | 21.3 nM (active) | 26.9 nM (active) | 23.9 nM (active) | 33.8 nM (active) | 12.6 nM (active) | 17.8 nM (active) | 56.2 nM (active) | 30.1 nM (active) | 28.2 nM (active) | 15.8 nM (active) | 6.3 nM (active) | 20 nM (active) | 28.2 nM (active)
6 | CC1(C)O[C@@H]2C[C@@H]3[C@H]4C[C@@H](F)C5=CC(=O)C=C[C@]5(C)[C@@]4(F)[C@@H](O)C[C@]3(C)[C@]2(C(=O)CO)O1 | inactive | – | – | – | – | – | – | inactive | – | – | 10700 nM (active) | inactive | inactive | inactive | – | inactive | – | inactive | inactive | inactive
7 | CN1c2cc(O)c(N=NC(N)=O)cc2CC1S(=O)(=O)O (stereo not drawn) | inactive | inactive | inactive | inactive | inactive | inactive | inactive | inactive | inactive | inactive | inactive | inactive | inactive | inactive | inactive | inactive | inactive | inactive | inactive | inactive
8 | Nc1ccn([C@@H]2O[C@H](CO)[C@H](O)C2(F)F)c(=O)n1 | 3980 nM (active) | 4260 nM (active) | 6750 nM (active) | 5360 nM (active) | 8490 nM (active) | 2390 nM (active) | 5360 nM (active) | 2390 nM (active) | 849 nM (active) | 953 nM (active) | 2690 nM (active) | 1780 nM (active) | 5010 nM (active) | 1410 nM (active) | 953 nM (active) | 3980 nM (active) | 3980 nM (active) | – | 1120 nM (active) | 316 nM (active)
9 | CCC1=C[C@@H]2CN(C1)Cc1c([nH]c3ccccc13)[C@@](C(=O)OC)(c1cc3c(cc1OC)N(C)[C@@H]1[C@@](O)(C(=O)OC)[C@H](OC(C)=O)[C@]4(CC)C=CCN5CC[C@]31[C@@H]54)C2 | 2000 nM (active) | 3010 nM (active) | 3790 nM (active) | 3010 nM (active) | 3790 nM (active) | 3790 nM (active) | 3010 nM (active) | 1690 nM (active) | 3790 nM (active) | 3790 nM (active) | 4260 nM (active) | 891 nM (active) | 3980 nM (active) | – | 2130 nM (active) | 7940 nM (active) | 3160 nM (active) | 14100 nM (active) | 1410 nM (active) | 2240 nM (active)
10 | CC=CC1=C(C(=O)O)N2C(=O)[C@H](NC(=O)[C@H](N)c3ccc(O)cc3)[C@@H]2SC1 | inactive | inactive | inactive | inactive | inactive | inactive | inactive | inactive | inactive | – | inactive | inactive | inactive | inactive | inactive | inactive | inactive | inactive | inactive | inactive
11 | COc1cc(C(=O)NS(=O)(=O)c2ccccc2C)ccc1Cc1cn(C)c2ccc(NC(=O)OC3CCCC3)cc12 | inactive | inactive | – | inactive | – | inactive | inactive | – | – | – | – | – | inactive | inactive | – | inactive | – | inactive | inactive | inactive
12 | Nc1ccn([C@@H]2CS[C@H](CO)O2)c(=O)n1 | inactive | inactive | inactive | inactive | inactive | inactive | inactive | inactive | inactive | inactive | inactive | inactive | inactive | inactive | inactive | inactive | inactive | inactive | inactive | inactive
13 | C[C@H]1C[C@@H]2[C@@H]([C@@H](O)C[C@@]3(C)[C@H]2CC[C@]3(O)C(=O)CO)[C@@]2(C)C=CC(=O)C=C12 | inactive | inactive | – | inactive | inactive | inactive | inactive | inactive | inactive | inactive | inactive | inactive | inactive | inactive | inactive | inactive | inactive | inactive | inactive | inactive
14 | CC(C)(C)NC(=O)[C@H]1CN(Cc2cccnc2)CCN1C[C@@H](O)C[C@@H](Cc1ccccc1)C(=O)N[C@H]1c2ccccc2C[C@H]1O | – | 15100 nM (active) | – | 13500 nM (active) | – | – | – | 12000 nM (active) | 13500 nM (active) | – | 9530 nM (active) | – | 11200 nM (active) | – | 5360 nM (active) | – | – | inactive | – | 14100 nM (active)
15 | COC(=O)C1=C(C)NC(C)=C(C(=O)OCCN2CCN(C(c3ccccc3)c3ccccc3)CC2)C1c1cccc([N+](=O)[O-])c1 (stereo not drawn) | 2510 nM (active) | 4780 nM (active) | 4260 nM (active) | 5360 nM (active) | 4780 nM (active) | 3790 nM (active) | 4780 nM (active) | 1690 nM (active) | 3790 nM (active) | 1690 nM (active) | 1690 nM (active) | 1580 nM (active) | 2510 nM (active) | 7080 nM (active) | 2690 nM (active) | 3160 nM (active) | 1000 nM (active) | 12600 nM (active) | 1580 nM (active) | 2820 nM (active)
16 | O=C(O)CO.[NH2-].[NH2-].[Pt+2] | inactive | inactive | inactive | inactive | inactive | inactive | inactive | inactive | inactive | – | inactive | inactive | inactive | inactive | inactive | inactive | – | inactive | inactive | inactive
